# According to publication PMC5540273 (PLoS ONE, 2017):
# Values joined by “and” are separate entries in the source; they are usually repeats but may differ in a detail not shown here. Equal entries are not always repeated. Where two headings read alike, the source gives them in different places.
# How the values were obtained:
# [1] = tested on: GRK1; settings: concentration: 1 μM, replicates: in singlicate, n = 1
# [2] = tested on: T1, GRK2; settings: concentration: 1 μM, replicates: in singlicate; n = 1
# T1 construct: gene ADRBK1
# [3] = tested on: T2, GRK3; settings: concentration: 1 μM, replicates: in singlicate, n = 1
# T2 construct: gene ADRBK2
# [4] = tested on: GRK4; settings: concentration: 1 μM, replicates: in singlicate, n = 1
# [5] = tested on: GRK7; settings: concentration: 1 μM, replicates: in singlicate; n = 1
# [6] = tested on: GSK3A; settings: concentration: 1 μM, replicates: in singlicate, n = 1
# [7] = tested on: GSK3B; settings: concentration: 1 μM, replicates: in singlicate, n = 1
# [8] = tested on: T3, HASPIN; settings: concentration: 1 μM, replicates: in singlicate, n = 1
# T3 construct: gene GSG2
# [9] = tested on: HCK; settings: concentration: 1 μM, replicates: in singlicate, n = 1
# [10] = tested on: HIPK1; settings: concentration: 1 μM, replicates: in singlicate, n = 1
# [11] = tested on: HIPK2; settings: concentration: 1 μM, replicates: in singlicate, n = 1
# [12] = tested on: HIPK3; settings: concentration: 1 μM, replicates: in singlicate, n = 1
# [13] = tested on: HIPK4; settings: concentration: 1 μM, replicates: in singlicate, n = 1
# [14] = tested on: HPK1; settings: concentration: 1 μM, replicates: in singlicate, n = 1
# [15] = tested on: HUNK; settings: concentration: 1 μM, replicates: in singlicate, n = 1
# [16] = tested on: ICK; settings: concentration: 1 μM, replicates: in singlicate, n = 1
# [17] = tested on: IGF1R; settings: concentration: 1 μM, replicates: in singlicate; n = 1
# [18] = tested on: T4, IKK-alpha; settings: concentration: 1 μM, replicates: in singlicate, n = 1
# T4 construct: gene CHUK
# [19] = tested on: T5, IKK-beta; settings: concentration: 1 μM, replicates: in singlicate; n = 1
# T5 construct: gene IKBKB
# [20] = tested on: T6, IKK-epsilon; settings: concentration: 1 μM, replicates: in singlicate, n = 1
# T6 construct: gene IKBKE
# 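Further: KINOMEscan kinase panel screen.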
compound,measurement,setting,value
Cn1cc(-c2ccc3c(c2)CCN3C(=O)Cc2cccc(C(F)(F)F)c2)c2c(N)ncnc21 [GSK2606414],%Inh,[1],5%
same,%Inh,[2],4%
same,%Inh,[3],0%
same,%Inh,[4],100%
same,%Inh,[5],0%
same,%Inh,[6],0%
same,%Inh,[7],0%
same,%Inh,[8],0%
same,%Inh,[9],0%
same,%Inh,[10],0%
same,%Inh,[11],0%
same,%Inh,[12],16%
same,%Inh,[13],0%
same,%Inh,[14],6%
same,%Inh,[15],0%
same,%Inh,[16],4%
same,%Inh,[17],0%
same,%Inh,[18],13%
same,%Inh,[19],7%
same,%Inh,[20],4%
CS(=O)(=O)CCNCc1ccc(-c2ccc3ncnc(Nc4ccc(OCc5ccccc5)c(Cl)c4)c3c2)o1.Cl [GW574783],%Inh,[1],2%
same,%Inh,[2],1%
same,%Inh,[3],20%
same,%Inh,[4],0%
same,%Inh,[5],0%
same,%Inh,[6],8%
same,%Inh,[7],1%
same,%Inh,[8],30%
same,%Inh,[9],18%
same,%Inh,[10],0%
same,%Inh,[11],13%
same,%Inh,[12],18%
same,%Inh,[13],18%
same,%Inh,[14],22%
same,%Inh,[15],14%
same,%Inh,[16],0%
same,%Inh,[17],13%
same,%Inh,[18],0%
same,%Inh,[19],0%
same,%Inh,[20],7%
COc1cc2c(Nc3cccc(NC(=O)c4ccccc4)c3)ncnc2cc1OCCCN1CCOCC1 [GSK223810],%Inh,[1],0%
same,%Inh,[2],14%
same,%Inh,[3],0%
same,%Inh,[4],15%
same,%Inh,[5],0%
same,%Inh,[6],0%
same,%Inh,[7],0%
same,%Inh,[8],0%
same,%Inh,[9],0%
same,%Inh,[10],0%
same,%Inh,[11],0%
same,%Inh,[12],0%
same,%Inh,[13],7%
same,%Inh,[14],55%
same,%Inh,[15],0%
same,%Inh,[16],0%
same,%Inh,[17],0%
same,%Inh,[18],0%
same,%Inh,[19],0%
same,%Inh,[20],19%
Clc1cc(Nc2ncnc3cc[nH]c23)ccc1OCc1ccccn1,%Inh,[1],15%
same,%Inh,[2],0%
same,%Inh,[3],9%
same,%Inh,[4],25%
same,%Inh,[5],14%
same,%Inh,[6],6%
same,%Inh,[7],7%
same,%Inh,[8],0%
same,%Inh,[9],41%
same,%Inh,[10],28%
same,%Inh,[11],19%
same,%Inh,[12],27%
same,%Inh,[13],0%
same,%Inh,[14],0%
same,%Inh,[15],13%
same,%Inh,[16],18%
same,%Inh,[17],0%
same,%Inh,[18],9%
same,%Inh,[19],20%
same,%Inh,[20],27%
CC(C)N1CCC(n2cnc(-c3ccc(F)cc3)c2-c2ccnc(N)n2)CC1 [SB-223132],%Inh,[1],0%
same,%Inh,[2],0%
same,%Inh,[3],0%
same,%Inh,[4],4%
same,%Inh,[5],0%
same,%Inh,[6],17%
same,%Inh,[7],0%
same,%Inh,[8],12%
same,%Inh,[9],0%
same,%Inh,[10],30%
same,%Inh,[11],0%
same,%Inh,[12],0%
same,%Inh,[13],11%
same,%Inh,[14],0%
same,%Inh,[15],0%
same,%Inh,[16],0%
same,%Inh,[17],0%
same,%Inh,[18],0%
same,%Inh,[19],0%
same,%Inh,[20],0%
CNc1nccc(-c2c(-c3ccc(F)cc3)ncn2CCCN2CCOCC2)n1 [SB-222516],%Inh,[1],22%
same,%Inh,[2],0%
same,%Inh,[3],23%
same,%Inh,[4],0%
same,%Inh,[5],0%
same,%Inh,[6],0%
same,%Inh,[7],14%
same,%Inh,[8],8%
same,%Inh,[9],0%
same,%Inh,[10],0%
same,%Inh,[11],0%
same,%Inh,[12],0%
same,%Inh,[13],0%
same,%Inh,[14],0%
same,%Inh,[15],39%
same,%Inh,[16],37%
same,%Inh,[17],2%
same,%Inh,[18],0%
same,%Inh,[19],0%
same,%Inh,[20],0%
COc1ccc(-c2nc3n(c2-c2ccncc2)CCC3)cc1 [SKF-104493],%Inh,[1]; 1 µM,11% and 12%
same,%Inh,[2],0%
same,%Inh,[3]; 1 µM,5% and 0%
same,%Inh,[4]; 1 µM,27% and 2%
same,%Inh,[5],0%
same,%Inh,[6]; 1 µM,0% and 17%
same,%Inh,[7]; 1 µM,27% and 1%
same,%Inh,[8]; 1 µM,28% and 0%
same,%Inh,[9]; 1 µM,10% and 0%
same,%Inh,[10]; 1 µM,8% and 0%
same,%Inh,[11]; 1 µM,11% and 0%
same,%Inh,[12]; 1 µM,0% and 17%
same,%Inh,[13]; 1 µM,2% and 0%
same,%Inh,[14]; 1 µM,17% and 0%
same,%Inh,[15]; 1 µM,35% and 0%
same,%Inh,[16]; 1 µM,32% and 10%
same,%Inh,[17],0%
same,%Inh,[18]; 1 µM,1% and 0%
same,%Inh,[19],0%
same,%Inh,[20]; 1 µM,0% and 20%
FC(F)(F)c1cc(Nc2nccc(-c3c(-c4ccc(Cl)cc4)nn4ncccc34)n2)ccc1Cl [GW829351],%Inh,[1],0%
same,%Inh,[2],0%
same,%Inh,[3],0%
same,%Inh,[4],10%
same,%Inh,[5],0%
same,%Inh,[6],26%
same,%Inh,[7],0%
same,%Inh,[8],0%
same,%Inh,[9],0%
same,%Inh,[10],3%
same,%Inh,[11],0%
same,%Inh,[12],0%
same,%Inh,[13],0%
same,%Inh,[14],0%
same,%Inh,[15],67%
same,%Inh,[16],0%
same,%Inh,[17],0%
same,%Inh,[18],0%
same,%Inh,[19],0%
same,%Inh,[20],0%
